The values that follow come from PubChem BioAssay.

Molecules are shown by their SMILES. Where “and” joins values, the source holds several entries; their conditions need not be identical. Equal values may be shown once. Calls of active or inactive are those of the source.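 How the source made its calls, unless noted: active means mean z-score across replicates of 1.96 or higher in either the MELAS or the Rieske mutant cell line; inactive means the rest.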

The nature of assay [1]: blockers of cellular phospholipid synthesis – cell-based, LOPAC library, screen 4, primary screen (AID 1347384; call rule not given here). The note with it: animal cells, phospholipid biosynthesis inhibition screen; at 10 µM.
A short description of assay [2]: MELAS cybrid and Rieske KO viability enhancers – cell-based, MELAS cybrids, Rieske KO mouse fibroblasts, CellTiter-Glo, primary screen (AID 1508586).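 Further: z relative to plate mean and SD of compound and empty wells.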 Particulars: low glucose. In general terms: Cellular ATP, detected with luciferase, serves as a proxy for viable cell number.
Assay [3] in a line: chitosan synthesis blockers in C. neoformans – flow cytometry, Cibacron Brilliant Red staining (AID 1347148; call rule not given here;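 further: compound exposure lasted three days at 37 degrees C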). Particulars: Cryptococcus neoformans chitosan, stronger effect = lower value; at 10 µM unless noted. In general terms: In flow cytometry, cells or beads pass a laser one at a time.
Assay [4] in a line: viability loss with induced miR-34 in A549 – imaging, A549 dox-inducible miR-34, nuclei and caspase counts, primary screen (AID 1347080;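 active means compounds whose cell count with miR-34 switched on is under 0.7 times the count with it off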). Particulars: A549 miR-34 inducible, Hoechst nuclei count, 48 h.
Where [5] appears, read: MELAS cybrid survival, CellTiter-Glo 48 h, stronger effect = higher value.
Setting [6] is: Rieske KO mouse fibroblast survival, CellTiter-Glo 72 h.
Where [7] appears, read: stronger effect = lower value, cell number ratio, induced over uninduced.
The mark [8] stands for this setting: measured here: relative caspase fold change +Dox/-Dox.
Where [9] appears, read: measured here: total cells with miR-34 induction, stronger effect = lower value.
[10] abbreviates: measured here: total cells without miR-34 induction.

For the compound `Clc1ccccc1C(c1ccccc1)(c1ccccc1)n1ccnc1`, the compound was classed as inactive in assay [1]. Besides, the z-score was -0.333 (inactive) and -0.755 (inactive) in assay [2] (setting [5]); 0.273 and 0.133 in assay [2] (setting [6]).

For the compound `O=C(O)c1ccccc1Nc1cccc(C(F)(F)F)c1`, the fold fluorescence in assay [3] is 5.28 [at 177.8 µM] (inactive). In addition, the z-score in assay [2] (setting [5]) is -0.231 (inactive) and 0.292 (inactive) and -0.218 (inactive); in assay [2] (setting [6]) it was -0.153 and 0.0506 and 0.216.

On to `COc1cc2c(cc1OC)-c1cc(=Nc3c(C)cc(C)cc3C)n(C)c(=O)n1CC2`, for which, in assay [3], the fold fluorescence is 11.7 [at 123.3 µM] (inactive). In assay [1], the call was inactive. In addition, the z-score in assay [2] (setting [5]) was 1.02 (inactive); in assay [2] (setting [6]) it was 1.81.

`NC(N)=NCCN1CCCCCCC1`: the fold change was 0.903 (inactive) and 0.92 (inactive) in assay [4] (setting [7]); 1.86 and 0.829 in assay [4] (setting [8]). Further, the cell count in assay [4] (setting [9]) is 8660 and 10700; in assay [4] (setting [10]), 9590 and 11600. For the same compound, the figures for the z-score in assay [2] (setting [5]) and in assay [2] (setting [6]) were -0.808 (inactive) and 0.402, respectively.

For `CC(C)(Oc1ccc(CCNC(=O)c2ccc(Cl)cc2)cc1)C(=O)O`, in assay [3], the fold fluorescence was 9.76 [at 138.2 µM] (inactive). The call in assay [1] was inactive. Moreover, the z-score in assay [2] (setting [5]) is -0.161 (inactive) and 0.38 (inactive) and -0.46 (inactive); in assay [2] (setting [6]), -0.148 and 0.0926 and -0.592.

For the compound `CC(N)C(=O)OC(C)(C)Cc1ccc(Cl)cc1` (centres undefined), the outcome in assay [1] was inactive.

Take `NC(N)=N/N=C/c1c(Cl)cccc1Cl`: the result in assay [1] was inactive. Further, the z-score in assay [2] (setting [5]) is -0.136 (inactive) and 1.02 (inactive); in assay [2] (setting [6]), 0.531 and 1.03.

Consider `CCN(CC)CCNC(=O)c1cc(Cl)c(N)cc1OC`, for which the result in assay [1] was inactive. The z-score in assay [2] (setting [5]) is -1.13 (inactive) and 0.206 (inactive) and 0.37 (inactive); in assay [2] (setting [6]), -0.268 and 0.0241 and 0.87.

Regarding `O=C(CCNNC(=O)c1ccncc1)NCc1ccccc1`, the call in assay [1] was inactive. The z-score in assay [2] (setting [5]) is -0.952 (inactive) and 0.716 (inactive); in assay [2] (setting [6]), -0.171 and 0.697.

Turning to `NCCCC[C@H](N[C@@H](CCc1ccccc1)C(=O)O)C(=O)N1CCC[C@H]1C(=O)O`, the fold change in assay [4] (setting [7]) was 0.921 (inactive) and 0.874 (inactive) and 0.913 (inactive); in assay [4] (setting [8]), 0.957 and 2.44 and 1.18. Also, the cell count in assay [4] (setting [9]) is 8900 and 11300 and 9570; in assay [4] (setting [10]), 9670 and 13000 and 10500. In addition, the z-score in assay [2] (setting [5]) was 0.256 (inactive) and -0.39 (inactive); in assay [2] (setting [6]) it was -0.142 and -0.658.

In the case of `CC(C)(Oc1ccc(Cl)cc1)C(=O)O`, the fold change was 0.908 (inactive) and 0.929 (inactive) and 0.927 (inactive) in assay [4] (setting [7]); 1.01 and 0.543 and 0.953 in assay [4] (setting [8]). The cell count in assay [4] (setting [9]) was 9250 and 7700 and 8560; in assay [4] (setting [10]), 10200 and 8280 and 9240. For the same compound, the z-score in assay [2] (setting [5]) is -0.232 (inactive) and -0.856 (inactive); in assay [2] (setting [6]), -0.207 and -0.151.

`CN1CCN(c2c(F)cc3c(=O)c(C(=O)O)cn4c3c2SCC4)CC1`: the fold change in assay [4] (setting [7]) is 0.974 (inactive) and 0.992 (inactive) and 0.895 (inactive); in assay [4] (setting [8]), 0.702 and 1.33 and 0.919. Further, the cell count in assay [4] (setting [9]) was 7420 and 9770 and 9480; in assay [4] (setting [10]), 7610 and 9850 and 10600. In addition, the z-score was 0.206 (inactive) and 0.665 (inactive) in assay [2] (setting [5]); 0.617 and -0.349 in assay [2] (setting [6]).

On to `CN(C)CCC(c1ccccc1)c1ccccn1` (centres undefined), for which, in assay [1], the compound was classed as inactive. Further, the z-score in assay [2] (setting [5]) is 0.589 (inactive) and -0.102 (inactive) and 0.319 (inactive); in assay [2] (setting [6]) it was -0.594 and -0.285 and 0.31.

With `c1cnc(N2CCN(Cc3ccc4c(c3)OCO4)CC2)nc1`, the call in assay [1] was inactive. In addition, the z-score in assay [2] (setting [5]) is -0.549 (inactive) and -0.596 (inactive); in assay [2] (setting [6]), -0.536 and 0.482.

`CCCOc1ccccc1-c1nc2n[nH]nc2c(=O)[nH]1`: the fold fluorescence in assay [3] is 6.79 [at 184.3 µM] (inactive). Moreover, the compound was classed as inactive in assay [1]. The z-score in assay [2] (setting [5]) was 0.137 (inactive) and -0.665 (inactive); in assay [2] (setting [6]) it was -0.13 and -0.629.

Regarding `Cc1c(NC(=O)c2cccnc2)c(=O)n(-c2ccccc2)n1C`, the figures for the fold change in assay [4] (setting [7]) and in assay [4] (setting [8]) were 0.892 (inactive) and 1.07, respectively. The cell count in assay [4] (setting [9]) stood at 8460; in assay [4] (setting [10]), 9480. The results for the z-score in assay [2] (setting [5]) and in assay [2] (setting [6]) were 0.707 (inactive) and 0.58, respectively.

For the compound `O=C(NCCN1CCOCC1)c1ccc(Cl)cc1`, in assay [4] (setting [10]), the cell count is 10300 and 10900 and 9280. Moreover, in assay [1], the call was inactive. Further, the z-score in assay [2] (setting [5]) was 0.188 (inactive) and 0.694 (inactive); in assay [2] (setting [6]) it was 0.0884 and 0.188.

`CCOc1ccc2nc3cc(N)ccc3c(N)c2c1`: the fold change in assay [4] (setting [7]) is 0.785 (inactive) and 0.928 (inactive); in assay [4] (setting [8]) it was 2.5 and 0.759. Further, the cell count is 3210 and 7370 in assay [4] (setting [9]); 4090 and 7950 in assay [4] (setting [10]). The z-score is 7.85 (active) in assay [2] (setting [5]) and 4.68 in assay [2] (setting [6]).
